Test results reported in PMC12820563, “FoxP3 forms a head-to-head dimer in vivo and stabilizes its multimerization on adjacent microsatellites”.
The full ranking holds about 16,000 sequences; the median of “rpm ratio (pull-down/input)” is about 0.5, and the highest 2% start at about 5.5. Only a selection was taken, and the highest values are over-represented in it overall.

The sequences below were run against T1, MBP-FoxP3dN (Mus musculus, UniProt Q99JB6 188-423) (assay: PD-seq (MBP pull-down with sequencing); 20 mM Tris-HCl pH 7.5, 100 mM NaCl, 1.5 mM MgCl2, 0.4 uM protein, 0.1 uM dsDNA library, 30 min, room temperature, amylose pull-down; high values mean tight binding). Conditions: protein: recombinant; tags: His6-MBP; chain copies: 2; dsDNA, one strand shown.
T1 sequence: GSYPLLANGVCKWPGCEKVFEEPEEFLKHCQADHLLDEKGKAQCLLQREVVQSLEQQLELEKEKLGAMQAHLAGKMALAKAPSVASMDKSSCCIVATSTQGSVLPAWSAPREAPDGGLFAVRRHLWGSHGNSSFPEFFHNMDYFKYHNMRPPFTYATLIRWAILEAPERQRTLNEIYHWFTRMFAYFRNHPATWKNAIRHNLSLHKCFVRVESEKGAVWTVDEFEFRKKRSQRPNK
How it was run: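 Amylose resin was used to capture complexes formed during 30 min at room temperature in Tris pH 7.5 buffer with NaCl and MgCl2 between 0.4 µM His6-MBP-tagged mouse FoxP3 or FoxP1 fragment lacking the N-terminus, expressed in E. coli, and 0.1 µM Klenow-filled double-stranded degenerate DNA library. After three washes, the DNA was released with proteinase K, barcoded by PCR and sequenced on Illumina. Binding is pooled-replicate reads-per-million enrichment, pull-down over input.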

Sequence | binding signal
GATGATTGTTCTCCCAGCTGATGAATTCTGTATTTCGAGTAAACAAATTTTCCTAATCTTTCTGTTCAAGCGCCATCTAC | 4.09 RPM ratio (pull-down/input)
GATGATTGTTCTCCCAGCTGATGAATTTGTACCTTCGAGTAAACAAATTTTCCTAATCTTTCTGTTCAAGCGCCATCTAC | 2.49 RPM ratio (pull-down/input)
GATGATTGTTCTCCCAGCTGATGAATTTGTGCCTTCGAGTAAACAAATTTTCCTAATCTTTCTGTTCAAGCGCCATCTAC | 4.02 RPM ratio (pull-down/input)
GATGATTGTTCTCCCAGCTGATGAATTTCACGCATCGAGTAAACAAATTTTCCTAATCTTTCTGTTCAAGCGCCATCTAC | 1.01 RPM ratio (pull-down/input)
GATGATTGTTCTCCCAGCTGATGAATTTTGCCACTCGAGTAAACAAATTTTCCTAATCTTTCTGTTCAAGCGCCATCTAC | 5.96 RPM ratio (pull-down/input)
GATGATTGTTCTCCCAGCTGATGAATTTGTATGGTCGAGTAAACAAATTTTCCTAATCTTTCTGTTCAAGCGCCATCTAC | 6.04 RPM ratio (pull-down/input)
GATGATTGTTCTCCCAGCTGATGAATTATTATGTTCGAGTAAACAAATTTTCCTAATCTTTCTGTTCAAGCGCCATCTAC | 1.3 RPM ratio (pull-down/input)
GATGATTGTTCTCCCAGCTGATGAATTTTGCGGATCGAGTAAACAAATTTTCCTAATCTTTCTGTTCAAGCGCCATCTAC | 0.597 RPM ratio (pull-down/input)
GATGATTGTTCTCCCAGCTGATGAATTGTTGTTTTCGAGTAAACAAATTTTCCTAATCTTTCTGTTCAAGCGCCATCTAC | 7.89 RPM ratio (pull-down/input)
GATGATTGTTCTCCCAGCTGATGAATTGCGACCGTCGAGTAAACAAATTTTCCTAATCTTTCTGTTCAAGCGCCATCTAC | 0.963 RPM ratio (pull-down/input)
GATGATTGTTCTCCCAGCTGATGAATTGTTTGCTTCGAGTAAACAAATTTTCCTAATCTTTCTGTTCAAGCGCCATCTAC | 6.19 RPM ratio (pull-down/input)
GATGATTGTTCTCCCAGCTGATGAATTTTTGTTGTCGAGTAAACAAATTTTCCTAATCTTTCTGTTCAAGCGCCATCTAC | 3.24 RPM ratio (pull-down/input)
GATGATTGTTCTCCCAGCTGATGAATTTCTGTCCTCGAGTAAACAAATTTTCCTAATCTTTCTGTTCAAGCGCCATCTAC | 0.313 RPM ratio (pull-down/input)
GATGATTGTTCTCCCAGCTGATGAATTCCGCATGTCGAGTAAACAAATTTTCCTAATCTTTCTGTTCAAGCGCCATCTAC | 5.82 RPM ratio (pull-down/input)
GATGATTGTTCTCCCAGCTGATGAATTGTAATCTTCGAGTAAACAAATTTTCCTAATCTTTCTGTTCAAGCGCCATCTAC | 0.84 RPM ratio (pull-down/input)
GATGATTGTTCTCCCAGCTGATGAATTGCTCTTGTCGAGTAAACAAATTTTCCTAATCTTTCTGTTCAAGCGCCATCTAC | 0.594 RPM ratio (pull-down/input)
GATGATTGTTCTCCCAGCTGATGAATTACGCGCCTCGAGTAAACAAATTTTCCTAATCTTTCTGTTCAAGCGCCATCTAC | 1.67 RPM ratio (pull-down/input)

Sequence | binding signal
GATGATTGTTCTCCCAGCTGATGAATTTATGAATTCGAGTAAACAAATTTTCCTAATCTTTCTGTTCAAGCGCCATCTAC | 0.946 RPM ratio (pull-down/input)
GATGATTGTTCTCCCAGCTGATGAATTGTTAGGCTCGAGTAAACAAATTTTCCTAATCTTTCTGTTCAAGCGCCATCTAC | 0.88 RPM ratio (pull-down/input)
GATGATTGTTCTCCCAGCTGATGAATTTGTACTCTCGAGTAAACAAATTTTCCTAATCTTTCTGTTCAAGCGCCATCTAC | 2.81 RPM ratio (pull-down/input)
GATGATTGTTCTCCCAGCTGATGAATTTGTTTTTTCGAGTAAACAAATTTTCCTAATCTTTCTGTTCAAGCGCCATCTAC | 6.93 RPM ratio (pull-down/input)
GATGATTGTTCTCCCAGCTGATGAATTGCTTGTCTCGAGTAAACAAATTTTCCTAATCTTTCTGTTCAAGCGCCATCTAC | 1.71 RPM ratio (pull-down/input)
GATGATTGTTCTCCCAGCTGATGAATTTCGCCACTCGAGTAAACAAATTTTCCTAATCTTTCTGTTCAAGCGCCATCTAC | 5.74 RPM ratio (pull-down/input)
GATGATTGTTCTCCCAGCTGATGAATTGTGTGTGTCGAGTAAACAAATTTTCCTAATCTTTCTGTTCAAGCGCCATCTAC | 5.21 RPM ratio (pull-down/input)
GATGATTGTTCTCCCAGCTGATGAATTCCAAATCTCGAGTAAACAAATTTTCCTAATCTTTCTGTTCAAGCGCCATCTAC | 0.26 RPM ratio (pull-down/input)
GATGATTGTTCTCCCAGCTGATGAATTATGATAATCGAGTAAACAAATTTTCCTAATCTTTCTGTTCAAGCGCCATCTAC | 0.653 RPM ratio (pull-down/input)
GATGATTGTTCTCCCAGCTGATGAATTTAATACATCGAGTAAACAAATTTTCCTAATCTTTCTGTTCAAGCGCCATCTAC | 0.619 RPM ratio (pull-down/input)
GATGATTGTTCTCCCAGCTGATGAATTCTGTTAATCGAGTAAACAAATTTTCCTAATCTTTCTGTTCAAGCGCCATCTAC | 1.25 RPM ratio (pull-down/input)
GATGATTGTTCTCCCAGCTGATGAATTGAATTACTCGAGTAAACAAATTTTCCTAATCTTTCTGTTCAAGCGCCATCTAC | 1.28 RPM ratio (pull-down/input)
GATGATTGTTCTCCCAGCTGATGAATTTTGGTCGTCGAGTAAACAAATTTTCCTAATCTTTCTGTTCAAGCGCCATCTAC | 0.496 RPM ratio (pull-down/input)
GATGATTGTTCTCCCAGCTGATGAATTTGTTTTATCGAGTAAACAAATTTTCCTAATCTTTCTGTTCAAGCGCCATCTAC | 6.46 RPM ratio (pull-down/input)
GATGATTGTTCTCCCAGCTGATGAATTATGCGCGTCGAGTAAACAAATTTTCCTAATCTTTCTGTTCAAGCGCCATCTAC | 3.33 RPM ratio (pull-down/input)
GATGATTGTTCTCCCAGCTGATGAATTGGGCAGCTCGAGTAAACAAATTTTCCTAATCTTTCTGTTCAAGCGCCATCTAC | 0.963 RPM ratio (pull-down/input)
GATGATTGTTCTCCCAGCTGATGAATTGCAGTGCTCGAGTAAACAAATTTTCCTAATCTTTCTGTTCAAGCGCCATCTAC | 0.811 RPM ratio (pull-down/input)
